The list is not random: actives were taken first. Their share in the collection is about 4.4%.
D1 potentiator: potentiators of human D1 dopamine receptor | HEK293 TREx D1 cells, calcium flux, dopamine EC20 potentiation | potentiation, % at 10 µM | 0.036% of 360,000 active | AID 504651; in the data active = potentiation above about 30%; also: 0% is about no effect
Target sequence (P21728 whole entry, looked up): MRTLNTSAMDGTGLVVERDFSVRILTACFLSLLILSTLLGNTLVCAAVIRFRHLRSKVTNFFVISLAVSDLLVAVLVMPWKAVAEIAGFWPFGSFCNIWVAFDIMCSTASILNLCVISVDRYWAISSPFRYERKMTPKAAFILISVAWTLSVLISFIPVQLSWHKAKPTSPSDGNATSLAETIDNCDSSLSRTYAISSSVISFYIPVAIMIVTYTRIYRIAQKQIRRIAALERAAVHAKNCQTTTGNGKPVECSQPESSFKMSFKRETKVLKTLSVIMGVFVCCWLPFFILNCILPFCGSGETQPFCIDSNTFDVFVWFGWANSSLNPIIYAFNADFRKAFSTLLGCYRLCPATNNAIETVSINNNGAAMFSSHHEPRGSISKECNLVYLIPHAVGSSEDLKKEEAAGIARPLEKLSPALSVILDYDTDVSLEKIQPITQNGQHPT
D1 agonist: human D1 receptor agonism; P21728; HEK293 T-REx D1 cells, calcium flux, agonist mode; activation, % at 2 µM; 1% of 360,000 active; AID 504660; also: 0% is about no effect
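Tetracycline-induced HEK293 TREx D1 cells, force-coupled to calcium signalling, were dye-loaded with a no-wash calcium kit. Compound was pin-added after a 10 s baseline. Fluorescence was read kinetically at 1 cycle/s for 180 s, with calcium rises flagged as agonism.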
D1 antag: human D1 dopamine receptor antagonism; AID 504652; 3.2% of 360,000 active; P21728; HEK293 TREx D1 cells, calcium flux, dopamine EC80; hits give low values; activity change, negative = inhibition, % at 10 µM; in the data active = activity change below about -30%; also: % is scaled to controls: 0 for no effect and ±100 for the full control effect
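After overnight tetracycline induction at 30 C, force-coupled D1 HEK293 cells took up a no-wash calcium dye at room temperature. Compounds were added and monitored 180 s, and the response to EC80 dopamine was then recorded.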
USP1-UAF1 inh: USP1/UAF1 (human) deubiquitinase inhibition. recombinant USP1/UAF1, Ub-Rhodamine cleavage fluorescence. Potency, µM (doses to about 57.1 µM), for inactives: at the top dose activity change, negative = inhibition, most hits filed as inhibitors. 0.23% of 390,000 active; active = well fitted inhibition curve with a large enough effect; inconclusive = small, poorly fitted or top-dose-only effect; inactive = no such curve, though single readings can be large or run the other way; also: potency is read from the fitted curve at half-maximal effect; % is scaled to controls: 0 for no effect and ±100 for the full control effect; nearly all actives have a fitted effect of over 60% in size
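1 nM enzyme complex + cpd, 15 min RT; start with Ub-Rho 150nM final; kinetic fluorescence ex 480/em 540, 6 reads q60 s. Buffer 50mM HEPES pH 7.8, 0.5mM EDTA, 0.1 mg/ml BSA, 1mM TCEP, 0.01% Tween-20.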
TRHR PAM: TRH receptor (human) allosteric enhancement. AID 493056. TRHR cells, fluo-8 calcium fluorescence, EC20 TRH enhancement. 0.66% of 360,000 active. enhancement, % at 2 µM; in the data active = enhancement above about 30%; also: 0% is about no effect
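TRHR-expressing cells loaded with fluo-8 calcium dye were read kinetically (ex 480/em 530) during compound addition, then stimulated with an EC20 of TRH (10 nM final). Enhancement of the Gq-mediated intracellular calcium response was scored.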
TRHR ag: agonists of human TRH receptor. AID 493084. TRHR cells, calcium flux fluo-8, FDSS agonist mode. activation, % at 2 µM. 0.18% of 360,000 active; also: 0% is about no effect
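Read-out: compound-evoked intracellular calcium rise in TRHR cells, fluo-8 dye, kinetic FDSS fluorescence at 1 s/cycle following a 10-cycle baseline. Cells cultured overnight before dye loading (30 min–1.5 h, RT).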
* hit, by the source's call; ? = inconclusive; . = no result shown; ! = not active in a repeat. Rule as the data show it, unless noted: active = activation above about 30%; inactive = the rest.

SMILES | D1 potentiator | D1 agonist | D1 antag | USP1-UAF1 inh | TRHR PAM | TRHR ag
CCC(=O)Nc1cccc(NC(=O)c2ccc(C)cc2Cl)c1 | -4 | 0 | -46* | -9% | 3 | -1
COc1cc([N+](=O)[O-])ccc1NC(=O)Nc1ccc2c(c1)OCCO2 | -7 | 1 | 7 | -13% | 3 | 0
CCCCN(CC)c1nc(-c2ccccc2F)nc2ccccc12 | -1 | 4 | 8 | -29% | -19 | 0
Cc1nc2cccnc2n1C1CCN(S(=O)(=O)N(C)C)CC1 | 0 | 2 | -37* | 4% | -4 | 0
Cc1cc(C)c(NC(=O)C(C)N2CCCCCC2)c(C)c1 (centres undefined) | 2 | 8 | 1 | -13% | -7 | -1
CC(=O)c1cccc(NC(=O)COC(=O)c2ccc3c(c2)OCO3)c1 | . | 9 | -31* | -5% | 11 | 0
Cc1ccc(OC(C)C(=O)Nc2ccc(S(=O)(=O)N3CCOCC3)cc2)cc1 (centres undefined) | 2 | 39* | 1 | -10% | 2 | 4
CCOc1ccc(CNC(=O)c2cc3ccccn3n2)cc1 | -2 | 1 | -7 | ? | -1 | 0
COC(=O)c1ccc(NC(=O)CCc2c(C)nn(-c3ccc(N4CCOCC4)nn3)c2C)cc1 | -6 | 2 | -28 | -17% | -2 | 0
COc1ccccc1Oc1coc2c(CN3CCOCC3)c(O)ccc2c1=O | -4 | 2 | -8 | -19% | 37* | 0
Clc1cccc(-c2ccc3ncnc(NCc4cccs4)c3c2)c1 | 2 | 0 | -26 | . | 0 | 0
CCNC(=O)c1c(NC(=O)c2nc(S(=O)(=O)CC)ncc2Cl)sc2c1CCCC2 | -3 | 13 | -55* | -22% | -22 | 0
Cc1ccc(-c2csc(=Nc3ccc(F)cc3)n2Cc2ccc3c(c2)OCO3)cc1C | -2 | 0 | -10 | 3% | 2 | -3
Cc1ccc(NC(=O)CSc2ncnc3c2sc2ccccc23)cc1C | 0 | -1 | 20 | 10% | 3 | 0
COc1ccc(NC(=O)c2nnn(Cc3nc(-c4cc(OC)c(OC)c(OC)c4)oc3C)c2C)cc1Cl | 0 | 1 | -1 | -9% | 22 | -2
Cc1ccc(CNC(=O)Cn2c(=O)cc(-c3ccccc3)c3c(C)nn(C)c32)cc1 | -4 | 1 | -3 | -30% | 10 | 0
CC(C)(C)C(=O)OC/C(N)=N/OC(=O)c1ccc(Cl)cc1 | -3 | 7 | -43* | -26% | -5 | 0
CSc1nc2sc3c(c2c(=O)n1C)CCC3 | -1 | 1 | -35* | -19% | 0 | 0
C=CCN1C(=Nc2cccnc2)SCC1(O)c1ccc(C)cc1 (centres undefined) | -14 | 19 | -56* | . | -4 | 1
CCOC1=C/C(=C/c2c(N)n3nc(S(=O)(=O)CC)sc3nc2=O)C=CC1=O | 2 | 28 | -13 | -20% | 0 | 33*
O=Cc1ccccc1OCCOc1ccc([N+](=O)[O-])cc1 | -7 | 2 | -31* | -22% | -4 | -2
CC1(c2ccc3c(c2)OCCO3)NC(=O)N(CC(=O)c2ccc[nH]2)C1=O (centres undefined) | . | 7 | 8 | -15% | 4 | 0
O=C(COC(=O)c1ccc(O)cc1O)NC12CC3CC(CC(C3)C1)C2 | -5 | 4 | -25 | -14% | 10 | -1
CCN(C(=O)c1cc(S(=O)(=O)N2CCCC2)cn1C)c1ccc(OC)cc1 | -1 | 4 | 2 | ? | 6 | 0
N#C/C(=N\Nc1cccc([N+](=O)[O-])c1)C(=O)c1ccc(Br)cc1 | -3 | 21 | -34* | -20% | -6 | 1
Cc1nc2ccccc2n1CC(O)COc1ccccc1Cl (centres undefined) | -8 | 20 | -46* | -4% | -12 | 1
Cc1c(C(=O)Nc2ccc(F)c(Cl)c2)oc2ccc(S(=O)(=O)N(C)C3CCCCC3)cc12 | -2 | 2 | -21 | -25% | 6 | 0

Assay outcomes as filed in PubChem BioAssay.
